# Reference: PubChem BioAssay (NCI)
# This is part of a sample that, as a whole, favours compounds with a hit. Of some 83,000 tested, about 20% had one in any assay.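 Single-concentration screen, 48 h exposure, 96-well plates. Endpoint: percent growth. Below 10 = active.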 The source made the active and inactive calls.
# Tested on: MDA-MB-468 breast
# Assay: NCI-60 one-dose screen, 48 h (100 = growth as untreated, 0 = no growth, -100 = all killed)
# Conditions: 10 µM unless noted
row,Compound,growth
1,O=C(NCCN1CC1)C(=O)NCCN1CC1,81.3% (inactive)
2,c1ccc(Nc2nc(-c3ccccc3)c[se]2)cc1,49.8% (inactive)
3,c1ccc2c(c1)sc1ccccc12,97.2% (inactive)
4,CC(C)(C)N1CC1C#N (stereo unspecified),97% (inactive)
5,CNC(=O)Oc1ccc2c(c1)OCO2,94.6% (inactive)
6,O=C1C=CC(=O)C2C1C1(Cl)C(Cl)=C(Cl)C2(Cl)C1(Cl)Cl (stereo unspecified),5.2% (active)
7,CC(=O)O[C@H](C[C@H](C(C)C)N(C)C(=O)[C@@H](NC(=O)[C@H]1CCCCN1C)C(C)C)c1nc(C(=O)N[C@@H](Cc2ccccc2)C[C@H](C)C(=O)O)c(C(C)C)s1,19.8% (inactive)
8,O=C1N[C@@H]2[C@@H](O)[C@@H](O)[C@H](O)C[C@H]2c2cc3c(c(O)c21)OCO3,-45.8% (active)
9,O=C([O][Hg][CH2]C1OCCOC1[CH2][Hg][O]C(=O)c1ccccc1)c1ccccc1 (stereo unspecified),-81.5% (active)
10,C/C(=N/OC(=O)N(C)C)c1ccc(Cl)c(Cl)c1,120% (inactive)
11,O=C1NC(=O)C(CN2C(=O)C3(c4ccccc42)[C@H](Cl)C(=O)N3c2ccccc2)C(=O)N1 (stereo partly specified),-23.1% (active)
